According to PubChem BioAssay (NCI):
The panel holds about 83,000 compounds, 20% with a hit somewhere; the sample as a whole holds those more often.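 Single-dose data. Exposure time 48 hours. Values below 10 considered active.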 A number with no mark means an inactive call. Calls of active or inactive are those of the source.

tested on: UACC-257 melanoma; experiment: NCI-60 one-dose screen, 48 h (100 = growth as untreated, 0 = no growth, -100 = all killed); details: 10 µM unless noted

SMILES | growth
CC(c1ccc(-n2cccn2)cc1)c1cnc(N2CCc3ccc(C(N)=O)cc3C2)s1 (stereo not drawn) | 48.7%
COc1cc2c(cc1OC)-c1ccc3cc4c(cc3c1N(CCCN1CCCCC1)C2)OCO4 | 64.3%
C[C@@H](C[C@H](CCOCc1cccnc1)c1ccccc1)c1cc2ccccc2o1 | 94%
N#Cc1c(N)n2c(nc1=Nc1ccc([N+](=O)[O-])cc1)sc1cc(Cl)ccc12 | 109%
C=C1C(=O)O[C@H]2[C@H]1CC/C(C(=O)NCCCCCCCCNC(=O)/C1=C/CC[C@@]3(C)O[C@H]3[C@H]3OC(=O)C(=C)[C@@H]3CC1)=C\CC[C@@]1(C)O[C@@H]21 | 61.8%
O=C(NCCOCCOCCOCCNC(=O)c1cc2c(o1)C(=O)c1ccccc1C2=O)NC12CC3CC(CC(C3)C1)C2 | -77% (active)
CCOc1ccc2nc(-c3cccc(OCC(=O)NC(C)C)c3)nc(Nc3ccc(-c4cn[nH]c4)cc3)c2c1 | -53.7% (active)
CSc1ncc(C)c(Nc2ccc(Cl)cc2)n1 | 127%
O=C1CCC(N2C(=O)c3cccc(NCCCC4CCN(CCNC(=O)c5cc6c(o5)C(=O)c5ccccc5C6=O)CC4)c3C2=O)C(=O)N1 (stereo not drawn) | -85.5% (active)
CCOC(=O)C1C(=O)C=C(c2cnccn2)CC1c1ccc(OC)c(OC)c1 (stereo not drawn) | 81.8%
OC(CBr)c1ccnc2ccccc12 (stereo not drawn) | 99.6%
O=C1N(c2ccccc2)C(=S)N[C@]12[C@H](c1ccccc1)C1CCCN1[C@]21C(=O)NC2C=CC(Cl)=C[C@H]21 (stereo partly drawn) | 69.8%
CC(C)n1nc(C#Cc2cccc(O)c2)c2c(N)ncnc21 | -41.4% (active)
COc1cc2c(=O)n(CCCn3ccnc3)c3c4cc5c(cc4ccc3c2cc1OC)OCO5 | 3.98% (active)
O=C(/C=C/C12c3ccccc3C(c3ccccc31)C1C(=O)N(c3ccccc3)C(=O)C12)c1ccccc1 (stereo not drawn) | 33.6%
O=C(CC12CC3CC(CC(C3)C1)C2)NCCOCCOCCOCCNC(=O)c1cc2c(o1)C(=O)c1ccccc1C2=O | -80.7% (active)
O=C1Nc2ccccc2/C1=N/N=C/c1ccc(OC2OC(CO)C(O)C(O)C2O)cc1 (stereo not drawn) | 106%
CC(=[N-])N1CCC[C@@H](Nc2c3ccccc3nc3ccccc23)C1.[Cl][Pt].[NH-]CCC[NH-] | 66.9%
O=C1Nc2ccccc2/C1=N/N=C/c1c[nH]c2ccccc12 | 92.4%
CNC1(C#N)CCN(Cc2ccccc2)CC1 | 101%

SMILES | growth
COc1cc2c(cc1OC)-c1ccc3cc4c(cc3c1N(CCCn1ccnc1)C2)OCO4 | 52.8%
NC(=O)c1c(NC(=O)c2ccccn2)sc2c1CCC(=O)C2 | 46.9%
NC(N)=N/N=C/c1ccc(Br)cc1 | 58.6%
CCNCCNc1cc(C2CCCC2)c(C#N)c2nc3ccccc3n12 | -27.3% (active)
CS(=O)(=O)c1ccc(-c2[nH]c3ccc(F)cc3c2/C=N/O)cc1 | 86.7%
N=C(N)c1ccc(-c2ccc(-c3ccc(Cl)cc3Cl)o2)cc1 | 90.9%
CC(=O)C(C(C)=O)c1nc2sc3cc(Cl)ccc3n2c(=N)c1C#N | 108%
Cc1ccc(/C=C(\C#N)n2nnc3cc(Cl)c(Cl)cc32)cc1 | 50.3%
O=S(=O)(NCCNc1cc(-c2c(-c3cccc(O)c3)nc3sccn23)ccn1)c1ccc(Br)cc1 | 89.1%
COc1ccc(/C(C)=N/NS(=O)(=O)c2ccc(C)cc2)cc1OC | 104%
C=C(Cl)COC(=O)C(C)(C)O | 92.2%
CCc1c(C(=O)N[C@@H]2c3cc(Cl)ccc3CC[C@@H]2O)[nH]c(C)c1C(C)=O | 80.2%
COc1cc2nc(Nc3ccc(F)cc3)nc(N)c2cc1OC | 102%
c1ccc2c(c1)nc(-n1ccnc1)c1nc3ccccc3n12 | 82.3%
COC(=O)/C(=C\c1ccc(OC)cc1)C(=O)N1c2ccccc2Sc2ccccc21 | 65.4%
CN1CCN(c2ccc(Nc3ncc(Cl)c(NC[C@@H]4CCCO4)n3)cc2)CC1 | 44.7%
O=C(NC1CCOCC1)c1ccc2c(c1)CN(c1ncc(Cc3cccc(-n4cccn4)c3)s1)CC2 | 62.6%
[2H]c1nc(Nc2ncc(F)c(-c3cc(F)c4nc(C)n(C(C)C)c4c3)n2)c([2H])c([2H])c1CN1CCN(C([2H])([2H])C([2H])([2H])[2H])CC1 | 52.3%
COc1ccc(C2CC(c3cnccn3)=NN2)cc1OC (stereo not drawn) | 106%

tested on: M14 melanoma; experiment: as above; details: 10 µM unless noted

SMILES | growth
CC(c1ccc(-n2cccn2)cc1)c1cnc(N2CCc3ccc(C(N)=O)cc3C2)s1 (stereo not drawn) | 45.6%
COc1cc2c(cc1OC)-c1ccc3cc4c(cc3c1N(CCCN1CCCCC1)C2)OCO4 | 54%
C[C@@H](C[C@H](CCOCc1cccnc1)c1ccccc1)c1cc2ccccc2o1 | 92.8%
N#Cc1c(N)n2c(nc1=Nc1ccc([N+](=O)[O-])cc1)sc1cc(Cl)ccc12 | 105%
C=C1C(=O)O[C@H]2[C@H]1CC/C(C(=O)NCCCCCCCCNC(=O)/C1=C/CC[C@@]3(C)O[C@H]3[C@H]3OC(=O)C(=C)[C@@H]3CC1)=C\CC[C@@]1(C)O[C@@H]21 | 82.8%
O=C(NCCOCCOCCOCCNC(=O)c1cc2c(o1)C(=O)c1ccccc1C2=O)NC12CC3CC(CC(C3)C1)C2 | -40.2% (active)
CCOc1ccc2nc(-c3cccc(OCC(=O)NC(C)C)c3)nc(Nc3ccc(-c4cn[nH]c4)cc3)c2c1 | 11.6%
CSc1ncc(C)c(Nc2ccc(Cl)cc2)n1 | 112%
O=C1CCC(N2C(=O)c3cccc(NCCCC4CCN(CCNC(=O)c5cc6c(o5)C(=O)c5ccccc5C6=O)CC4)c3C2=O)C(=O)N1 (stereo not drawn) | -83.2% (active)
CCOC(=O)C1C(=O)C=C(c2cnccn2)CC1c1ccc(OC)c(OC)c1 (stereo not drawn) | 85.5%
OC(CBr)c1ccnc2ccccc12 (stereo not drawn) | 98%
O=C1N(c2ccccc2)C(=S)N[C@]12[C@H](c1ccccc1)C1CCCN1[C@]21C(=O)NC2C=CC(Cl)=C[C@H]21 (stereo partly drawn) | 81.9%
CC(C)n1nc(C#Cc2cccc(O)c2)c2c(N)ncnc21 | -63.8% (active)
COc1cc2c(=O)n(CCCn3ccnc3)c3c4cc5c(cc4ccc3c2cc1OC)OCO5 | -4.48% (active)
O=C(/C=C/C12c3ccccc3C(c3ccccc31)C1C(=O)N(c3ccccc3)C(=O)C12)c1ccccc1 (stereo not drawn) | 14.7%
O=C(CC12CC3CC(CC(C3)C1)C2)NCCOCCOCCOCCNC(=O)c1cc2c(o1)C(=O)c1ccccc1C2=O | -76.2% (active)
O=C1Nc2ccccc2/C1=N/N=C/c1ccc(OC2OC(CO)C(O)C(O)C2O)cc1 (stereo not drawn) | 108%
CC(=[N-])N1CCC[C@@H](Nc2c3ccccc3nc3ccccc23)C1.[Cl][Pt].[NH-]CCC[NH-] | 65.3%
O=C1Nc2ccccc2/C1=N/N=C/c1c[nH]c2ccccc12 | 59.5%
CNC1(C#N)CCN(Cc2ccccc2)CC1 | 94%

SMILES | growth
COc1cc2c(cc1OC)-c1ccc3cc4c(cc3c1N(CCCn1ccnc1)C2)OCO4 | 27.1%
NC(=O)c1c(NC(=O)c2ccccn2)sc2c1CCC(=O)C2 | 22.5%
NC(N)=N/N=C/c1ccc(Br)cc1 | 14.6%
CCNCCNc1cc(C2CCCC2)c(C#N)c2nc3ccccc3n12 | -25.7% (active)
CS(=O)(=O)c1ccc(-c2[nH]c3ccc(F)cc3c2/C=N/O)cc1 | 96.6%
N=C(N)c1ccc(-c2ccc(-c3ccc(Cl)cc3Cl)o2)cc1 | 8.85% (active)
CC(=O)C(C(C)=O)c1nc2sc3cc(Cl)ccc3n2c(=N)c1C#N | 97.2%
Cc1ccc(/C=C(\C#N)n2nnc3cc(Cl)c(Cl)cc32)cc1 | -23% (active)
O=S(=O)(NCCNc1cc(-c2c(-c3cccc(O)c3)nc3sccn23)ccn1)c1ccc(Br)cc1 | 60.8%
COc1ccc(/C(C)=N/NS(=O)(=O)c2ccc(C)cc2)cc1OC | 117%
C=C(Cl)COC(=O)C(C)(C)O | 103%
CCc1c(C(=O)N[C@@H]2c3cc(Cl)ccc3CC[C@@H]2O)[nH]c(C)c1C(C)=O | 87.4%
COc1cc2nc(Nc3ccc(F)cc3)nc(N)c2cc1OC | 107%
c1ccc2c(c1)nc(-n1ccnc1)c1nc3ccccc3n12 | 93.1%
COC(=O)/C(=C\c1ccc(OC)cc1)C(=O)N1c2ccccc2Sc2ccccc21 | 23.3%
CN1CCN(c2ccc(Nc3ncc(Cl)c(NC[C@@H]4CCCO4)n3)cc2)CC1 | 21.7%
O=C(NC1CCOCC1)c1ccc2c(c1)CN(c1ncc(Cc3cccc(-n4cccn4)c3)s1)CC2 | 64%
[2H]c1nc(Nc2ncc(F)c(-c3cc(F)c4nc(C)n(C(C)C)c4c3)n2)c([2H])c([2H])c1CN1CCN(C([2H])([2H])C([2H])([2H])[2H])CC1 | 47.5%
COc1ccc(C2CC(c3cnccn3)=NN2)cc1OC (stereo not drawn) | 89.5%
